Reference: the supplement of paper PMC5662767
Where a name gives a salt, the structure may show the parent alone.

Test system: Drosophila S2 cl14 SmoIP sensor cells
Assay: normalized SmoIP GFP fluorescence (untreated unstimulated = 0%, untreated Hh-stimulated = 100%); higher = more Smo activation sensor fluorescence
Settings: compound concentration: 2 uM, 24 h
[1] = stimulation: Hh conditioned medium (+Hh)
[2] = stimulation: mock conditioned medium (-Hh)
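Note: flow cytometry read-out as median GFP intensity of gated cells, compounds added 30 min before Hh-conditioned or mock medium, mock-treated cells serving as unstimulated baseline.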

Row | Compound | normalized SmoIP GFP fluorescence [1] [%] | normalized SmoIP GFP fluorescence [2] [%]
1 | Cc1nccn1CC1CCc2c(c3ccccc3n2C)C1=O (centres undefined) [Ondansetron-hydrochloride] | 109 | -2.96
2 | Cc1ccc(Sc2ccccc2N2CCNCC2)c(C)c1 | 169 | -11.4
3 | CN(C)c1ccc(-c2nc3ncc(Cl)c(N4CCN(CC(=O)Nc5nccs5)CC4)c3[nH]2)cc1 | 125 | 6.74
4 | CCN1CCCC1CNC(=O)c1cc(S(=O)(=O)CC)c(N)cc1OC (centres undefined) [Amisulpride] | 111 | 3.51
5 | O=C(Nc1cccc(Cl)c1)Nc1ncc(CCNc2ncnc3ccsc23)s1 | 127 | 11
6 | CC(C)c1nc(CN(C)C(=O)N[C@H](C(=O)N[C@@H](Cc2ccccc2)C[C@H](O)[C@H](Cc2ccccc2)NC(=O)OCc2cncs2)C(C)C)cs1 [Ritonavir] | 109 | -4.47
7 | CN1C(C(=O)Nc2ccccn2)=C(O)c2sc(Cl)cc2S1(=O)=O [lornoxicam-xefo] | 129 | -4.89
8 | O=C(c1ccc(/C=C/c2n[nH]c3ccccc23)cc1)N1CCNCC1 | 83 | -1.34
9 | CC(C)(C)c1cc(C(C)(C)C)c(NC(=O)c2c[nH]c3ccccc3c2=O)cc1O | -31.6 | 7.39
10 | Cc1cc(C)c(Nc2ccnc(Nc3ccc(C#N)cc3)n2)c(C)c1 [dapivirine] | 111 | -4.13
11 | CC1(C)CC(=O)c2c(C(F)(F)F)nn(-c3ccc(C(N)=O)c(N[C@H]4CC[C@H](OC(=O)CN)CC4)c3)c2C1 | 233 | 83.8
12 | C[C@@H]1CCO[C@H]2Cn3cc(C(=O)NCc4ccc(F)cc4F)c(=O)c(O)c3C(=O)N12 | 140 | -15.3
